These results are taken from PubChem BioAssay AID686979 (National Center for Advancing Translational Sciences (NCATS), 2013).

SMILES strings stand for the structures. About 50,000 (12%) of roughly 420,000 compounds were called active. Where a call stands in place of a potency, no number is given. Another 26% or so got no clear call; they are omitted. Only a selection was taken, and actives are over-represented in it overall. Unmarked numbers belong to inactive results. The call rests on the fitted dose curve; in most records, active means well fitted inhibition curve with a large enough effect; inconclusive means small, poorly fitted or top-dose-only effect; inactive means flat fitted curve, though single readings scatter.
Potency means the concentration at half of the fitted maximal effect.

The assay can be described thus: qHTS for Inhibitors of human tyrosyl-DNA phosphodiesterase 1 (TDP1): qHTS in cells in presence of CPT. Further: nearly all actives have a fitted effect of over 55% in size. The following applies: chicken DT40 Tdp1-/-;hTDP1 cells + 20 nM CPT, ATP luminescence, 48 h; series mostly up to 46.2 µM. In short, it runs like this:
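Cell growth measured by CellTiter-Glo luminescence after a minimum 48 h, 37 C compound exposure with 20 nM CPT in Tdp1-knockout DT40 cells stably expressing hTDP1, seeded 400/well; qHTS titration format.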
As for `Cc1cccc(NC(=S)N(CCN(C)C)C(C)c2ccco2)c1` (stereo unspecified), the Potency result is “inactive”. On the same count and under the same terms, then `COc1ccc(CC(=O)N2CC(=O)Nc3ccc(Br)cc3C2c2ccc(F)cc2)cc1OC` (stereo unspecified), with 16.4 µM (active); and `COc1cc(C(=O)N[C@@H](C)C(=O)NCc2ccco2)cc(OC)c1OC`, with “inactive”; and `O=C(OCC(=O)c1cccs1)c1ccc([N+](=O)[O-])o1`, with “inactive”. On to `O=C(CSc1nnc(Cc2ccccc2)n1-c1ccccc1)N1CCOCC1`, for which the Potency result was “inactive”. The same measure, in the same setting: then `CC(C)C(=O)Nc1oc(-c2ccccc2)cc1C#N`, with “inactive”. Same read-out and setting: with `COc1ccc(Nc2cc(C(=O)NCCCN(C)c3ccccc3)c3ccccc3n2)c(OC)c1` the figure was 13 µM (active); with `COC(=O)c1cccc(N(C(=O)CNC(=O)c2cccs2)C(C(=O)NCC2CCCO2)c2ccc(OC)c(OC)c2)c1` (stereo unspecified), “inactive”. Same read-out and setting: with `O=C(Nc1ccnn1C1CCN(Cc2cccc(OCCO)c2)CC1)C1CCCC1` the entry was “inactive”. Regarding `CC(=O)N1c2ccc(S(=O)(=O)NCCC(=O)N(C)C3CCCCC3)cc2CC1C` (stereo unspecified), the Potency was 10.3 µM (active). On the same count and under the same terms, then `COc1cc(OC)cc(C(=O)N[C@H](C(=O)OCC(=O)NC(C)c2ccccc2)C(C)C)c1` (stereo partly specified), with “inactive”; and `COc1c(C=O)c(CCN(C)C(=O)c2ccc(F)cc2)cc2c1OCO2`, with “inactive”; and `CCn1c(=O)c2cc(C(=O)Nc3cccc(C(C)=O)c3)sc2c2ccccc21`, with “inactive”. The same measure, in the same setting: then `CCCC1C(=O)N2C(N(C)C)=Nc3ccc(C)cc3N2C1=O` (stereo unspecified), with “inactive”; and `Cc1ccc2nc(/C(C#N)=C\c3ccc(OC(=O)c4cccs4)cc3)[nH]c2c1`, with 14.6 µM (active); and `O=c1cc(CSc2ncn[nH]2)[nH]c2ccc(F)cc12`, with “inactive”.

As to `CC(NC(=O)C(=O)N/N=C/c1ccc(Cl)cc1)c1ccccc1` (stereo unspecified), the Potency result was “inactive”. Same read-out and setting: then `CCn1ccnc1CN1CCCC(C(=O)c2ccc3c4c(cccc24)CC3)C1` (stereo unspecified), with 7.31 µM (active); and `COc1cccc(-n2ccn(CC(=O)NCc3ccc(C)cc3)c(=O)c2=O)c1`, with “inactive”; and `O=S(=O)(NCC(c1ccco1)N1CCOCC1)c1cc(F)ccc1F` (stereo unspecified), with “inactive”. `O=C(C(=O)N1CCOc2ccc(CN3CCN(Cc4ccccn4)CC3)cc2C1)c1ccccc1`: the activity change, negative = growth inhibition is 6.37% [at 9.04 µM]. In the case of `CSc1c(SCc2ccccc2)cnn(Cc2ccccc2)c1=O`, the Potency entry was “inactive”. Regarding `Cc1ccccc1OCC(=O)NCC(=O)OCC(=O)c1ccc2ccccc2c1`, the Potency result was “inactive”. Still for that read-out and setting: then `COc1ccccc1/C=N\Nc1cc(C)nc(-n2nc(C)cc2C)n1`, with 6.51 µM (active).

`O=C(COC(=O)CNC(=O)C1CCCCC1)NCc1ccccc1`: the Potency result is “inactive”. Same read-out and setting: with `CCc1ccccc1NC(=O)CSc1nnc(CCNC(=O)OC(C)(C)C)o1` the entry was “inactive”; with `COc1ccc(CCn2ccc(O)c(Cc3ccc(Cl)cc3Cl)c2=O)cc1OC`, “inactive”.

With `CC(=O)c1cccc(NC(=S)N2CCN(S(C)(=O)=O)CC2)c1`, the Potency entry was “inactive”.

Consider `CCOC(=O)C1CCN(C(=O)CN2C(=O)NC(C)(c3ccc4cc(OC)ccc4c3)C2=O)CC1` (stereo unspecified), for which the Potency was 18.4 µM (active). `Cc1nc2nc(C)c(NS(=O)(=O)c3ccc(C(C)(C)C)cc3)c(=O)n2[nH]1`: the Potency result was “inactive”. On the same count and under the same terms, with `COCCN(CCOC)S(=O)(=O)NC[C@H]1O[C@@H](n2cnc3c(N)ncnc32)[C@H](O)[C@@H]1O` the entry was “inactive”; with `Cc1nnc(N2CCCC(C(=O)NCCN(C)C)C2)c2nn(-c3ccccc3)c(C)c12` (stereo unspecified), “inactive”. In the case of `Cc1ccc(/C=N/NC(=O)COc2ccccc2-c2ccccc2)cc1`, the Potency is 0.164 µM (active). As to `O=C(Nc1cc2c3c(c1)C1CCCC1CN3CC1CCCC21)c1ccc([N+](=O)[O-])cc1` (stereo unspecified), the Potency result is “inactive”. The same measure, in the same setting: with `Cn1c(=O)n(C)c2cc(C(=O)Nc3ccc(Br)cc3)ccc21` the entry was “inactive”. `COC(=O)CN1C(C)=Nc2ccc(Br)cc2C1c1ccccc1` (stereo unspecified): the Potency entry is “inactive”. On the same count and under the same terms, then `Cc1ccc(NC(=O)c2ccccn2)cc1S(=O)(=O)N1CCOCC1`, with “inactive”; and `O=C(Nc1ccc(NC(=O)c2ccc3c(c2)OCO3)cc1)c1cccc(Cl)c1`, with “inactive”. Still for that read-out and setting: then `O=C(c1ncn2c1c(=O)[nH]c1ccccc12)N1CCc2ccccc2C1`, with “inactive”; and `CC(C)Nc1nnc(SCC(=O)c2c[nH]c3ccccc23)s1`, with “inactive”. Regarding `CCn1c(Cc2ccccc2)nnc1SCc1nc2ccccc2c(=O)[nH]1`, the Potency result is “inactive”. Regarding `Cc1ccc(Cn2cc(CCC(=O)NCc3ccc(OC(C)C)cc3)c3ccccc32)cc1`, the Potency was 23.1 µM (active). The same measure, in the same setting: with `Cc1ccc(Nc2c(O)nc[nH]c2=O)cc1C` the entry was “inactive”; with `CC(NS(=O)(=O)c1ccc(OCC(=O)N2CCCC2)cc1)c1ccccc1` (stereo unspecified), “inactive”.

Take `COc1ccc(C)cc1NC(=O)CSc1cccc[n+]1[O-]`: the Potency entry was “inactive”.

Turning to `Cc1nc2cnc(Nc3ccccc3)nc2n(Cc2ccc(F)cc2)c1=O`, the Potency entry is “inactive”. Still for that read-out and setting: then `COc1ccc(C2=NN(C(C)=O)C(c3ccccc3)C2)cc1` (stereo unspecified), with “inactive”; and `CC(=O)Nc1ccc(CN2CCC(Oc3ccc(C(=O)N4CCCC4)cc3)CC2)cc1`, with “inactive”. As for `FC(F)(F)c1ccccc1-c1nc(-n2ccnc2)c2ccccc2n1`, the Potency result was “inactive”.

As for `Cc1c(OC(C)C(=O)NCC2CCC(C(=O)O)CC2)ccc2c1oc(=O)c1ccccc12` (stereo unspecified), the Potency result was “inactive”. Still for that read-out and setting: then `COc1ccc(NC(=O)c2sc3nc(-c4cc5cccc(OC)c5oc4=O)[nH]c(=O)c3c2C)cc1`, with “inactive”; and `O=C(CN1C(=O)NC2(CCCC2)C1=O)Nc1ccc(F)c(F)c1F`, with “inactive”; and `O=C1CC(c2ccccc2)C(c2ccccc2)=NN1` (stereo unspecified), with “inactive”. The same measure, in the same setting: then `CC(C)c1c(O)nc(SCCOc2ccc(Cl)cc2)[nH]c1=O`, with “inactive”; and `CCOc1ccc(-c2ccc(SCC(=O)N3CCOCC3)nn2)cc1`, with “inactive”; and `Cc1cccc(NC(=O)NC(=S)NC(=O)c2ccccc2)c1`, with 8.2 µM (active). On the same count and under the same terms, with `COc1cc(C(F)(F)F)nc2c(Br)c(C(C)(C)C)nn12` the entry was “inactive”; with `O=C(CN(C(=O)c1csnn1)c1ccc(Br)cc1)NC1CCCC1`, “inactive”; with `Cc1cc(C)cc(Oc2c(C(F)(F)F)oc3cc(OCC(=O)O)ccc3c2=O)c1`, “inactive”.

On to `O=C(NC1CCCC1)C(c1ccco1)N(C(=O)c1csnn1)c1ccccc1` (stereo unspecified), for which the Potency entry was “inactive”. Regarding `COc1ccc(Br)cc1S(=O)(=O)N1CCN=C1C`, the Potency result was “inactive”. The same measure, in the same setting: then `O=C(Nc1ccccc1C(=O)N1CCCCC1)c1ccco1`, with “inactive”; and `O=C(c1ccc(F)cc1)N1CCCC(C(=O)N2CCCCC2)C1` (stereo unspecified), with “inactive”. On the same count and under the same terms, then `COc1ccccc1NC1=NC(c2ccc(Cl)cc2)N=C(N)N1` (stereo unspecified), with 5.17 µM (active); and `CCOc1cc(/C=C2\C(=N)N3N=C(C)SC3=NC2=O)ccc1OCCOc1ccccc1`, with “inactive”; and `CCOc1cccc2c1OC1(CCCCC1)N1N=C(c3cccnc3)CC21` (stereo unspecified), with “inactive”.

With `Cc1nc2ccccc2n1CC(=O)N/N=C/c1cccs1`, the Potency result is “inactive”. On the same count and under the same terms, with `CCOc1ccc(-c2cc3c(=O)n(CC(=O)NCc4ccc(OC)cc4)ccn3n2)cc1` the entry was “inactive”; with `Cc1cccc(N2CCN(c3ccc(C(=O)O)cc3NC(=O)c3ccccc3F)CC2C)c1` (stereo unspecified), 23.1 µM (active). On the same count and under the same terms, with `Cc1cc(NC(=O)CC(C)C)cc(-c2nc3ncccc3o2)c1O` the entry was “inactive”; with `CC(C)(C)c1cc(P(=O)(c2ccccc2)c2ccccc2)ccc1O`, “inactive”; with `CC1(C)Cc2c(sc(NC(=O)C(=O)N3CCOCC3)c2C#N)CO1`, 20.6 µM (active). On the same count and under the same terms, then `COC(=O)C1=CN(Cc2ccc(OC)c(OC)c2)C=C(C(=O)OC)C1c1cccs1`, with “inactive”; and `COC(=O)c1cc(CNC(=O)CC(C)c2ccccc2)ccc1OC` (stereo unspecified), with “inactive”. Take `O=C(CN1CCCCC1)Nc1ccccc1C(=O)NC1CC1`: the Potency entry is “inactive”. Take `O=C1CC(c2c(F)cccc2Cl)C(n2cncn2)C(O)=C1C1NCCc2ccccc21` (stereo unspecified): the Potency entry is “inactive”. As for `Cc1[nH]c2ccccc2c1/C=N\NC(=O)Cn1nnc(-c2ccccc2)n1`, the Potency entry is “inactive”. The same measure, in the same setting: then `Cc1ccc(C(=O)NCCc2nnc(SCC(=O)Nc3cccc(C(=O)O)c3)n2C)cc1`, with “inactive”. On the same count and under the same terms, with `COc1ccc(OC(C)C(=O)Nc2cccnc2)cc1` (stereo unspecified) the entry was “inactive”. Still for that read-out and setting: then `COc1cccc(C=CC(=O)C=CC=Cc2ccccc2)c1`, with 20.6 µM (active); and `COc1ccc(S(=O)(=O)NCC2CCCN(C(=O)c3occc3C)C2)cc1` (stereo unspecified), with “inactive”; and `C[C@@H](NC(=O)[C@@H]1Cc2ccccc2CN1)C(=O)NC1CCCC1`, with “inactive”.

For `O=C(Nc1cccc(-n2cnnn2)c1)c1cccnc1`, the Potency entry is “inactive”.

Take `O=C(COC(=O)c1cccnc1Cl)NC12CC3CC(CC(C3)C1)C2`: the Potency result is “inactive”.

In the case of `Cc1ccc(C)c(N2CCN(S(=O)(=O)c3ccc4c(c3)oc(=O)n4C)CC2)c1`, the Potency entry is “inactive”. The same measure, in the same setting: then `COc1ccc(OC)c2[nH]c(=O)c(CCNC(=O)C(=O)c3c[nH]c4ccccc34)cc12`, with 10.3 µM (active); and `CCCCc1nnc(NC(=O)CSc2nc(N)cc(=O)[nH]2)s1`, with “inactive”.

As to `COn1c(-c2ccc(Cl)cc2Cl)nc2ncccc21`, the Potency result is “inactive”. On the same count and under the same terms, with `COc1ccc(S(=O)(=O)N2CCc3ccccc32)cc1C(=O)Nc1cc(S(C)(=O)=O)ccc1Cl` the figure was 9.2 µM (active); with `CCCN(CC(=O)Nc1ccccc1C)C(=O)c1cc(=O)[nH]c2ccccc12`, “inactive”; with `CCOC(=O)c1nnn(-c2nonc2-n2cccc2)c1CN1CCC(C(=O)OCC)CC1`, 18.4 µM (active). Still for that read-out and setting: with `O=C(NN=Cc1ccc(N2CCOCC2)cc1)c1cc2ccccc2cc1O` the entry was “inactive”; with `CCOc1ccc(CCNC(=O)c2cc3c(=O)n(C)c4ccccc4c3n2C)cc1`, 20.6 µM (active).

For `Cc1nn(CC(=O)N2CCN(c3cccc(C(F)(F)F)c3)CC2)c(=O)c2cc3sccc3n12`, the Potency entry was “inactive”.

Regarding `CC(=O)Cc1nsc(NC(=O)c2csc3c2CCCC3)n1`, the Potency entry was “inactive”.

Consider `O=C1CCc2cc(S(=O)(=O)Nc3ccc(C(F)(F)F)cc3)cc3c2N1CC3`, for which the Potency entry was “inactive”. The same measure, in the same setting: then `Cc1cccc(OC(C)C(=O)N2CCc3ccccc3C2)c1` (stereo unspecified), with “inactive”; and `COc1cccc(NC(=O)C2CCN(c3cc(C)nc4c(-c5ccc(Cl)cc5)c(C)nn34)CC2)c1`, with “inactive”.

Consider `Cc1c(C(=O)NCc2ccccc2)cnn1-c1ccccc1`, for which the Potency entry is “inactive”. The same measure, in the same setting: then `CCc1ccccc1NC(=O)Cc1cn(C)c2ccccc12`, with “inactive”; and `O=C(Nn1c(-c2ccc(Cl)cc2)nc2ccccc2c1=O)c1cccnc1Cl`, with “inactive”.
